This is a sample that favours compounds with a hit; in the whole collection about 5.6% have one here.
Cardio protect = modulators protecting cardiomyocytes from myocardial damage; 0.63% of 360,000 active; AID 588492; protection from H2O2 cell death, % at 20 µM; H9c2 cardiomyocytes, H2O2 injury protection, ATPLite, 2 h;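 active = compounds giving at least 50% protection of heart cells from peroxide-induced death in the single-dose screen, raw or plate-pattern-corrected value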
M18AAP inhibitor = blocks P. falciparum M18 aspartyl aminopeptidase; 1.2% of 290,000 active; AID 1822; inhibition, % at 7.35 µM; recombinant PfM18AAP, H-Glu-NHMec fluorogenic cleavage;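 active = inhibition above the campaign mean inhibition over all tested compounds plus 3 SD, cut at about 28% in these data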
PfGluPho inh = PfG6PD (Plasmodium falciparum) enzyme inhibition | PfGluPho enzyme, NADPH resazurin-diaphorase fluorescence | inhibition, % at 20 µM | 0.78% of 350,000 active | AID 504690;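 active = inhibition reaching at least a set limit at 20 µM in the primary screen, cut at about 59% in these data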
PHOSPHO1 inh = PHOSPHO1 (human) inhibition; Q8TCT1; recombinant PHOSPHO1, absorbance phosphatase assay; inhibition, % at 13.3 µM; 1.1% of 290,000 active; AID 1565; in the data active = inhibition above about 60%
Target sequence (Q8TCT1 whole entry, looked up): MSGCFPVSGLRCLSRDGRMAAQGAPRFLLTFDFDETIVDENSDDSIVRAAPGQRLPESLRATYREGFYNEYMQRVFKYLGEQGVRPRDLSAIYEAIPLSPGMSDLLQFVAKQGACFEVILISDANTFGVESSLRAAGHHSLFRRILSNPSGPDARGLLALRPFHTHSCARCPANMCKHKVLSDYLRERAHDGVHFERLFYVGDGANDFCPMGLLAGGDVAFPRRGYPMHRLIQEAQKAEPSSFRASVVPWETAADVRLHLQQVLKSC
ALR H2O2 inh = inhibitors of human sulfhydryl oxidase ALR | P55789 | purified ALR, DTT oxidation, H2O2 HRP-luminol luminescence | inhibition, % (test concentration not listed) | 3.8% of 290,000 active;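 active = mean replicate inhibition above about 79%, with every replicate also reaching it, limit read from the data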
Target sequence (P55789 whole entry, looked up): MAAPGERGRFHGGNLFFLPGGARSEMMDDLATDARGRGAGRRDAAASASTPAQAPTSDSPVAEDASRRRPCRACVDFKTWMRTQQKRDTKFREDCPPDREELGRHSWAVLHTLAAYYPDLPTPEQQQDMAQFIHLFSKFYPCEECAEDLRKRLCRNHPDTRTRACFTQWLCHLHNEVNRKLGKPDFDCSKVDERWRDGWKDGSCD
PfG6PD confirm = PfG6PD inhibition, single-dose confirmed; shares compounds with PfGluPho inh; recombinant PfGluPho, NADPH-diaphorase-resazurin fluorescence; inhibition, % at 20 µM; 34% of 2,400 active;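 active = inhibition of at least 50% at 20 µM in any single replicate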
Diaphorase 10uM = diaphorase inhibition or oxidation at 10 uM NADPH. inhibition, % at 20 µM. diaphorase-coupled resazurin reduction, fluorescence, NADPH 10 uM. AID 504862. 39% of 820 active. shares compounds with PfGluPho inh;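 active = average inhibition reaching 50% or more with the compound at 20 µM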;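 also: resorufin red fluorescence formed as diaphorase reduces resazurin using NADPH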
Diaph ctr 30uM = diaphorase inhibition or oxidation at 30 uM NADPH; 29% of 820 active; inhibition, % at 20 µM; AID 504863; shares compounds with PfGluPho inh; Diaphorase/resazurin coupled assay, resorufin fluorescence;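 active = inhibition averaging 50% or more, tested at 20 µM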
Of the large screens only hits and unclear results are named; the others gave an inactive call (follow-up assays come after a bar, where shown).

CC(=O)Nc1sc(C)c(C)c1C(=O)OCC(=O)N(CCC#N)c1cc(C)cc(C)c1	none (no result: M18AAP inhibitor, PHOSPHO1 inh, ALR H2O2 inh)
Cc1cc2c(N)cccc2nn1	PfGluPho inh 100 | PfG6PD confirm inactive
Cc1ccc(Nc2nnc(-c3ccccc3N)o2)cc1C	none
Cc1cc2nc(/C(C#N)=C\c3ccc(-c4ccccc4C(=O)O)o3)[nH]c2cc1C	PfGluPho inh 59.6 | PfG6PD confirm inactive
COc1cc(N=c2ssnc2Cl)cc(OC)c1	PfGluPho inh 78.3 | PfG6PD confirm 65.3 | Diaphorase 10uM inactive | Diaph ctr 30uM inactive
CCC1(CC)Cc2ccccc2C(N)=C1C#N	PfGluPho inh 61 | PfG6PD confirm 49 | Diaphorase 10uM 50 | Diaph ctr 30uM inactive
COc1cc(NCCCCCCN)c2ncccc2c1OC	PfGluPho inh 89.5 (no result: M18AAP inhibitor, PHOSPHO1 inh, ALR H2O2 inh) | PfG6PD confirm inactive
O=C(CC(=O)N/N=C/c1ccccc1)NCc1ccccc1	PfGluPho inh 107 | PfG6PD confirm 72 | Diaphorase 10uM 67 | Diaph ctr 30uM 67
CCn1c(SCC(=O)Nc2ccc3c(c2)OCO3)nnc1-c1cnccn1	PfGluPho inh 83 | PfG6PD confirm inactive
N/C(=N\NC(=O)c1cccs1)c1cc2cc(Cl)ccc2oc1=O	none (no result: ALR H2O2 inh)
CCOC(=O)c1c(C)n(O)c2ccc(Cl)cc2c1=O	none
O=C(CCCC(=O)Nc1ccc(Br)cc1)N/N=C/c1ccccc1	PfGluPho inh 60 | PfG6PD confirm inactive
O=C(/C=C/c1ccccc1)c1ccc2c(c1)OCCCCO2	none
Cc1ccc(Nc2c([N+](=O)[O-])ccc3nonc23)c(C)c1	none
CCOC(=O)CSc1n[nH]c(NC(=O)CC)n1	none (no result: ALR H2O2 inh)
Cc1nc2scc(-c3ccccc3)c2c(=O)n1N=C1C=CC(=O)C=C1	PfGluPho inh 113.5 (no result: Cardio protect, ALR H2O2 inh) | PfG6PD confirm 111.5 | Diaphorase 10uM 95.4 | Diaph ctr 30uM 89.0
Cc1cc2ncc(C(=O)Nc3ccsc3C(=O)O)c(C)n2n1	none
O=C(c1cc2cc(F)ccc2[nH]1)N1CCCC(Nc2ccc(F)cc2)C1 (stereo not given)	none
Cn1cc(SCC(=O)N2CCCc3ccccc32)c2ccccc21	PfGluPho inh 60 (no result: ALR H2O2 inh) | PfG6PD confirm inactive
CN(CC(=O)NCCc1ccc(S(N)(=O)=O)cc1)CC(=O)Nc1cccc(F)c1	none (no result: M18AAP inhibitor, PHOSPHO1 inh, ALR H2O2 inh)
Cc1ccc(NC(=O)c2ncn(CCCNCCCc3ccccc3)n2)cc1C	none (no result: M18AAP inhibitor, PHOSPHO1 inh, ALR H2O2 inh)
C=CC[C@@H](CC(=O)N[C@H](CO)Cc1ccccc1)C(=O)N[C@H](COC(=O)[C@@H](CC=C)CC(=O)OC(C)(C)C)Cc1ccccc1	none (no result: M18AAP inhibitor, PHOSPHO1 inh)
COc1cc(NC(=O)c2ccccc2Cl)ccc1NC(=O)c1cccs1	none
COc1ccccc1NS(=O)(=O)c1cc(NC(=O)C(C)C)ccc1N1CCCCC1	PfGluPho inh 61 | PfG6PD confirm inactive
O=c1c2ccccc2sn1-c1ccc(S(=O)(=O)N2CCCCC2)cc1	PfGluPho inh 111 (no result: PHOSPHO1 inh) | PfG6PD confirm 83 | Diaphorase 10uM inactive | Diaph ctr 30uM inactive
CC1(C(=O)NS(=O)(=O)c2ccc(Cl)cc2)CCN1C(=O)CC1CC1 (stereo not given)	none (no result: M18AAP inhibitor, PfGluPho inh, PHOSPHO1 inh, ALR H2O2 inh)
Cc1ccc(O)c(N=Cc2ccc(C)s2)c1	PfGluPho inh 67.0 | PfG6PD confirm inactive
CCCCn1c(SCC(N)=O)nc2ccc(N3CCOCC3)cc2c1=O	none
COC(=O)CCC(=O)OC1(C)C(=O)C2=CN(c3ccccc3)C(c3ccc(OC)cc3)=CC2=C(Br)C1=O (stereo not given)	PfGluPho inh 73.2 (no result: M18AAP inhibitor, PHOSPHO1 inh) | PfG6PD confirm 73.9 | Diaphorase 10uM 50.0 | Diaph ctr 30uM inactive
Cc1[nH]c2ccccc2c1C(=O)CN1CCCC1	none
CCOc1ccc(NC(=S)N2CCC(C(=O)c3ccc(F)cc3)CC2)cc1	none (no result: M18AAP inhibitor, PHOSPHO1 inh, ALR H2O2 inh)
Cn1c2ccccc2c2cc([N+](=O)[O-])ccc21	none
O=C(O)c1ccc(N/N=C/c2ccc(-c3cc(Cl)ccc3Cl)o2)cc1	none

Screening results: PubChem BioAssay, several laboratories
